Values joined by “and” are separate entries in the source; they are usually repeats but may differ in a detail not shown here. Equal values may be shown once. Records with an inconclusive call do not appear. Some compounds were tested as several samples or in several runs, with calls that do not always agree. Active and inactive are the calls of the source. Calls come from the whole dose curve; as a rule, active = well fitted inhibition curve with a large enough effect; inconclusive = small, poorly fitted or top-dose-only effect; inactive = no such curve, though single readings can be large or run the other way.
% is set by controls: 0 for no effect and ±100 for the full control effect.

A short description of the test: Primary qHTS for inhibitors of nuclear receptor binding SET domain protein 2 (NSD2) in an RCH-ACV wild type WT cells (2C) (AID 1645877). Note: nearly all actives have a fitted effect of over 70% in size. As to conditions: RCH-ACV (leukaemia line) NSD2 WT (2C) viability, CellTiter-Glo, 72 h; series mostly up to 44.9 µM; activity change, negative = cell killing: at the top concentration. From the text:
Assay Provider: Jonathan D. Licht, MD
University of Florida College of Medicine, Gainesville, FL
Mutations in epigenetic regulators are common in relapsed pediatric acute lymphoblastic leukemia (ALL). Here, we uncovered the mechanism underlying the relapse of ALL driven by an activating mutation of the NSD2 histone methyltransferase (p.E1099K). […] Correction of this mutation restored glucocorticoid sensitivity. The transcriptional response to glucocorticoids was blocked in NSD2 mutant cells due to depressed glucocorticoid receptor (GR) levels and the failure of glucocorticoids to autoactivate GR expression. […] Pre-treatment of NSD2 p.E1099K cell lines and PDX samples with PRC2 inhibitors reversed glucocorticoid resistance in vitro and in vivo.
High-throughput drug screening of isogenic RCH-ACV cell lines was performed at the National Center for Advancing Translational Science (NCATS), National Institutes of Health as previously described (1). Briefly, isogenic RCH-ACV NSD2 p.E1099K mutant (9B) and WT cells (2C) were plated at 500 cells/well in a 1536-well plate with a 72-hour incubation with compounds prior to addition of CellTiter-Glo to assess cell viability. NCATS libraries screened include: NPC, MIPE 5.0, Kinase and NPACT. To determine compound activity in the qHTS assay, the concentration-response data for each sample was plotted and modeled by a four-parameter logistic fit yielding IC50 and efficacy (maximal response) values. The area under the curve (AUC) of the dose-response curve ensures both efficacy (magnitude of cell killing) and potency (concentration that elicits cell killing) are accounted for in the analysis of activity.
1. Tobie D Lee, Olivia W Lee, Kyle R Brimacombe, Lu Chen, Rajarshi Guha, Sabrina Lusvarghi, Bethilehem G Tebase, Carleen Klumpp-Thomas, Robert W Robey, Suresh V Ambudkar, Min Shen, Michael M Gottesman, Matthew D Hall. A High-Throughput Screen of a Library of Therapeutics Identifies Cytotoxic Substrates of P-glycoprotein. Mol Pharmacol. 2019, Nov;96(5):629-640.
For `Clc1ccc2ncc(-c3cccc(NC4CCNC4)n3)n2c1` (stereo not given), the Potency was 1.16 µM (active).
The same measure, in the same setting: the figure for `Nc1ncnc2c1nc(Cl)n2C1O[C@H](CO)[C@@H](O)[C@H]1O` (stereo not given in full) is 1.84 µM (active).
For the molecule `CN(CCCNC(=O)c1ccc2nc3c(c(Cl)c2c1)CCCC3)Cc1ccccc1`, the Potency is 8.17 µM (active).
Same read-out and setting: the figure for `C#Cc1cccc(Nc2ncnc3cc(OC)c(OC)cc23)c1` is 20.6 µM (active); for `CN(CCO)C1CCN(c2ccc(Nc3ncc4c5ccnc(F)c5n(C5CCCC5)c4n3)nc2)CC1` it is 0.512 µM (active).
In the case of `CC1OC2O[C@H]3[C@@H](OCC(O)[C@H]3O)OC(=O)C34CCC(C)(C)CC3C3=CCC5C6(C)CC(O)C(OC7OC(CO)C(O)C(O)C7O[C@@H]7OC[C@H](OC(=O)CC(C)(O)CC(=O)OC1C(OC1OCC(O)C(O)C1O)C2O)[C@@H](O)[C@H]7O)C(C)(CO)C6CCC5(C)C3(C)CC4` (stereo not given in full), the Potency is 4.47 µM (active).
With `CCNC(=O)[C@@H]1CCCN1C(=O)[C@H](CCCN=C(N)N)NC(=O)[C@H](CC(C)C)NC(=O)[C@@H](CC(C)C)NC(=O)[C@H](Cc1ccc(O)cc1)NC(=O)[C@H](CO)NC(=O)[C@H](Cc1c[nH]c2ccccc12)NC(=O)[C@H](Cc1cnc[nH]1)NC(=O)[C@@H]1CCC(=O)N1`, the “activity change, negative = cell killing” value was 3.84% [at 17.3 µM] (inactive).
On to `COc1cc(OC)c(/C=C2\C(=O)Nc3ccccc32)c(OC)c1`, for which the Potency is 0.92 µM (active).
With `Nc1ncnc2c1ncn2[C@@H]1O[C@H](CO)C[C@H]1O`, the Potency was 5.78 µM (active).
The same measure, in the same setting: the figure for `C=C1C(=O)O[C@@H]2C[C@@H](C)[C@]34C[C@]5(C(=O)O[C@H]6CC(C)=C([C@H](C)CCCO)[C@H](OC(=O)C(C)CC)[C@H]65)[C@@H](C(C)=C3C[C@@H]12)[C@H]4OC(C)=O` (stereo not given in full) is 1.53 µM (active); for `CN1CCN(c2nc(C3=C(c4c[nH]c5ccccc45)C(=O)NC3=O)c3ccccc3n2)CC1` it is 14.8 µM (active); for `O=c1sn(-c2cccc3ccccc23)c(=O)n1Cc1ccccc1` it is “inactive and 7.42 µM (active)”.
On the same count and under the same terms, then `O=C(Nc1cc(Oc2cc(F)c(NC(=O)C3(C(=O)Nc4ccc(F)cc4)CC3)cc2F)ccn1)C1CC1`, with 2.59 µM (active) and inactive.
Same read-out and setting: then `CC(C)(C)c1ccc(-c2nc3ccccc3[nH]2)cc1`, with 6.32 µM (active); and `O=S(=O)(c1cccc2ccccc12)n1ccc2ccc(N3CCN4CCCC4C3)cc21` (stereo not given), with 14.5 µM (active).
On to `N#Cc1cccc(C#N)c1-c1nc2c3ccccc3c3cc(Cl)ccc3c2[nH]1`, for which the Potency was 10.3 µM (active).
In the case of `Nc1ncnc(Nc2ccc(OCc3ccccc3)c(Cl)c2)c1/C=N/OCCN1CCOCC1`, the Potency was 8.33 µM (active).
On the same count and under the same terms, the figure for `C[C@H]1COCCN1c1cc(C2(S(=O)(=O)C3CC3)CC2)nc(-c2ccc(NC(=S)NCCO)cc2)n1` is 0.0934 µM (active); for `CN(C)CCOc1ccc(-c2nc(-c3ccc4c(c3)CC/C4=N/O)c(-c3ccncc3)[nH]2)cc1` it is 7.31 µM (active).
Regarding `CC(=O)Nc1ccc(C(=O)NC(C)(C)C)cc1`, the Potency entry was “inactive”.
Turning to `COc1ccc(-c2cc(C(O)C3CCCCN3)c3ccccc3n2)cc1` (stereo not given), the Potency is 4.68 µM (active).
Same read-out and setting: then `CCC(=O)c1cc(-c2ccc(Cl)cc2)n(-c2ccc(S(N)(=O)=O)cc2)c1C`, with 16.3 µM (active).
The same measure, in the same setting: the figure for `CN(C)CC(=O)N1CCC[C@@H](n2nc(-c3ccc(Oc4ccccc4)cc3)c3c(N)ncnc32)C1` is 1.64 µM (active); for `Cc1nc(CN(C)c2ncnc3ccc(-c4ccc5c(c4)OCO5)cc23)cs1` it is 9.2 µM (active); for `Cc1cc(Nc2cc(C)c(C#N)c(NC(C)CCCC(C)(C)O)n2)n[nH]1` (stereo not given) it is 1.16 µM (active).
The same measure, in the same setting: then `CC(=O)C1=C(O)C2c3c[nH]c4cccc(c34)CC2C(C)(C)N(C)C1=O` (stereo not given), with 14.5 µM (active).
Take `COc1cc(OC)c2ccc(=O)oc2c1`: the “activity change, negative = cell killing” value was -16.3% [at 91.9 µM] (inactive).
With `CNc1cc2c(Nc3cccc(Br)c3)ncnc2cn1`, the Potency is 20.6 µM (active).
The same measure, in the same setting: then `COCCNCc1ccc(-c2cc3nccc(Oc4ccc(NC(=S)NC(=O)Cc5ccc(F)cc5)cc4F)c3s2)nc1`, with 3.25 µM (active) and 2.35 µM (active).
Same read-out and setting: then `CCOc1cccc2c1OC(c1ccc(F)cc1)C([N+](=O)[O-])=C2` (stereo not given), with 5.8 µM (active).
Consider `COC[C@H](C)Oc1cc(O[C@@H](C)Cc2ccccc2)cc(C(=O)Nc2ccc(C(=O)O)cn2)c1`, for which the molecule was called inactive.
In the case of `O=C1NC(=O)/C(=C\c2ccc3nccc(-c4ccncc4)c3c2)S1`, the Potency was 0.366 µM (active).
The same measure, in the same setting: the figure for `C=CC(=O)Nc1cc(Nc2nccc(-c3cn(C)c4ccccc34)n2)c(OC)cc1N(C)CCN(C)C` is 2.95 µM (active); for `C[C@@H](Nc1cc(F)cc(F)c1)c1cc(C(=O)N(C)C)cc2c(=O)cc(N3CCOCC3)oc12` it is 411 nM (active) and 1.18 µM (active).
In the case of `C=C(C)C(=O)OC1[C@@H]2C(=C)C(=O)O[C@@H]2C[C@@H](C)[C@@H]2C=CC(=O)[C@@]12C` (stereo not given in full), the Potency was 10.1 µM (active).
On to `CC(CCc1ccccn1)(CCc1ccccn1)C(=O)c1ccccc1`, for which the molecule was classed as inactive.
As to `Cc1ccc2c(Nc3ccc(Cl)cc3)nccc2c1Nc1ncccc1-c1ncnc2nc[nH]c12`, the Potency is 20.6 µM (active).
As to `O=[N+]([O-])c1ccc(-[n+]2nc(-c3ccccc3)nn2-c2ccc(I)cc2)cc1`, the “activity change, negative = cell killing” value was -15.9% (inactive).
On the same count and under the same terms, the figure for `O=c1cc(-c2ccc(O)cc2)oc2cc(OC3OC(CO)C(O)C(O)C3O)c(C3OC(CO)C(O)C(O)C3O)c(O)c12` (stereo not given) is -5.29% (inactive).
Take `CN(c1ccc(NC(=O)Nc2ccc(OC(F)(F)F)cc2)cc1)c1ccnc(Nc2cccc(S(N)(=O)=O)c2)n1`: the Potency was 1.03 µM (active).
